The text below walks through data of publication PMC8384837, “Expanding the binding specificity for RNA recognition by a PUF domain”.

Common to all, as to assay: yeast three-hybrid, YBZ-1, SC-Leu-His + 0.5 mM 3-AT, 4 days
Holding throughout (conditions): tags: N-Gal4 AD-HA kept; label: inside an RPR1-promoter hybrid RNA with tandem MS2 sites; ssRNA

The target in one assay is PUM1 PUF domain R5-NCR (Homo sapiens, UniProt Q14671 828-1176, C1007N;R1008C;Q1011R). A digest of the protocol:
(§1)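 Repeat regions from input (SC-Leu) and selection (SC-Leu-His + 0.5 mM 3-AT) plates were PCR-amplified and Illumina-sequenced after four days of growth. The cells were strain YBZ-1 with a LexA–MS2 coat fusion and a HIS3 reporter, co-expressing Pumilio-1 PUF domain libraries and matching RNA elements from a centromeric plasmid. The interaction score is the log change in variant frequency from input to selection, taken in log2 with a pseudocount of 1 for absent variants.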

The next assay concerns the target PUM1 PUF domain R5-RYR (Homo sapiens, UniProt Q14671 828-1176, C1007R;R1008Y;Q1011R). A digest of the protocol:
as §1

The next assay deals with PUM1 PUF domain R5-KYV (Homo sapiens, UniProt Q14671 828-1176, C1007K;R1008Y;Q1011V). A digest of the protocol: as §1
In a further assay the target is PUM1 PUF domain R7-KYW (Homo sapiens, UniProt Q14671 828-1176, S1079K;N1080Y;E1083W). The essentials:
as §1

The next assay deals with PUM1 PUF domain R7-RPQ (Homo sapiens, UniProt Q14671 828-1176, S1079R;N1080P;E1083Q). The essentials:
as §1

The next assay has as its target PUM1 PUF domain R3-EYE (Homo sapiens, UniProt Q14671 828-1176, C935E;R936Y;Q939E). A digest of the protocol: as §1
A further assay concerns the target PUM1 PUF domain R1-GGE (Homo sapiens, UniProt Q14671 828-1176, S863G;R864G;Q867E). The essentials: as §1
The next assay addresses PUM1 PUF domain R4-EPG (Homo sapiens, UniProt Q14671 828-1176, N971E;H972P;Q975G). The essentials: as §1
Another assay deals with PUM1 PUF domain R4-GNS (Homo sapiens, UniProt Q14671 828-1176, N971G;H972N;Q975S). The essentials: as §1
For another assay, the target named is PUM1 PUF domain R4-SPV (Homo sapiens, UniProt Q14671 828-1176, N971S;H972P;Q975V). The essentials:
as §1

For the next assay, the target named is T1, PUM1 PUF domain R6-RWV (Homo sapiens, UniProt Q14671 828-1176, N1043R;Y1044W;Q1047V).
T1 sequence: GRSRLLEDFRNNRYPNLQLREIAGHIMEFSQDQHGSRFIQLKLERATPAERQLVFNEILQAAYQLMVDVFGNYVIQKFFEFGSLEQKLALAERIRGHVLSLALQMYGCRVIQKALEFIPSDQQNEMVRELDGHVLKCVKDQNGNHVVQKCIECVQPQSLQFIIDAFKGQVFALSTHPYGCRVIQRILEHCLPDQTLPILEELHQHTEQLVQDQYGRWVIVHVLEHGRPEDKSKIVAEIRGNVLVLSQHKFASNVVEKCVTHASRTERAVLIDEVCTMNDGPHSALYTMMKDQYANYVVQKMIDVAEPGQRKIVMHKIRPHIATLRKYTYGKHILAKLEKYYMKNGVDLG
A digest of the protocol:
as §1

Another assay deals with T2, PUM1 PUF domain R6-YRS (Homo sapiens, UniProt Q14671 828-1176, N1043Y;Y1044R;Q1047S).
T2 sequence: T1 sequence with R216Y, W217R, V220S
The essentials:
as §1

In a further assay the target is PUM1 PUF domain R4-MNG (Homo sapiens, UniProt Q14671 828-1176, N971M;H972N;Q975G). A digest of the protocol: as §1
For a further assay, the target named is PUM1 PUF domain R5-MHM (Homo sapiens, UniProt Q14671 828-1176, C1007M;R1008H;Q1011M). The essentials: as §1
The next assay has as its target PUM1 PUF domain R5-EVC (Homo sapiens, UniProt Q14671 828-1176, C1007E;R1008V;Q1011C). The essentials:
as §1

The target in the next assay is PUM1 PUF domain R3-FRP (Homo sapiens, UniProt Q14671 828-1176, C935F;Q939P). The essentials:
as §1

The target of the next assay is PUM1 PUF domain R2-IWD (Homo sapiens, UniProt Q14671 828-1176, N899I;Y900W;Q903D). The essentials:
as §1

The target in a further assay is PUM1 PUF domain R4-VRG (Homo sapiens, UniProt Q14671 828-1176, N971V;H972R;Q975G). The essentials:
as §1

Another assay addresses PUM1 PUF domain R3-TYW (Homo sapiens, UniProt Q14671 828-1176, C935T;R936Y;Q939W). The essentials: as §1
The target of the next assay is T3, PUM1 PUF domain R6-RWK (Homo sapiens, UniProt Q14671 828-1176, N1043R;Y1044W;Q1047K).
T3 sequence: T1 sequence with V220K
A digest of the protocol: as §1

Changes are numbered by the printed parent chain.

PUM1 PUF domain R2-IWD, sequence (Q14671 828-1176 N899I/Y900W/Q903D): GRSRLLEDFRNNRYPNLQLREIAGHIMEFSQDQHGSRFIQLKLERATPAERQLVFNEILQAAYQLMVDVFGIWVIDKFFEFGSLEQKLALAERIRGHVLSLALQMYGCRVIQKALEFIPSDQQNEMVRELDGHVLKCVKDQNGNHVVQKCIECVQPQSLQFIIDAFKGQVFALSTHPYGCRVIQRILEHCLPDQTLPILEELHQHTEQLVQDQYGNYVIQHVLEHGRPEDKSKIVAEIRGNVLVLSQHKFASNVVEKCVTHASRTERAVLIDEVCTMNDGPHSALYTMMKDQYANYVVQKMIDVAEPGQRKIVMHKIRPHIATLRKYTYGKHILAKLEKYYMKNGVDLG
PUM1 PUF domain R4-MNG, sequence (Q14671 828-1176 N971M/H972N/Q975G): as the sequence (Q14671 828-1176 N899I/Y900W/Q903D) above, with I72N, W73Y, D76Q, N144M, H145N, Q148G counted along it
PUM1 PUF domain R5-EVC, sequence (Q14671 828-1176 C1007E/R1008V/Q1011C): as the sequence (Q14671 828-1176 N899I/Y900W/Q903D) above, with I72N, W73Y, D76Q, C180E, R181V, Q184C counted along it

For the sequence “GGCUAGAACUAGUGGAUCCCCCGGCGCCCGGCGGCUCGAGCCCGGGUAAGUGUUAAUAGUCUGCAUGCCGCCGGGCGCCAUGCCUGCAGGUCGACUCUAGAAAACAUG”, the binding signal was 4.23 log2 enrichment (interaction score) with PUM1 PUF domain R5-NCR, 4.47 log2 enrichment (interaction score) with PUM1 PUF domain R5-RYR and 4.52 log2 enrichment (interaction score) with PUM1 PUF domain R5-KYV.

For “GGCUAGAACUAGUGGAUCCCCCGGCGCCCGGCGGCUCGAGCCCGGGUAAGUCUAAAUAGUCUGCAUGCCGCCGGGCGCCAUGCCUGCAGGUCGACUCUAGAAAACAUG”, the binding signal with PUM1 PUF domain R7-KYW is 3.27 log2 enrichment (interaction score); with PUM1 PUF domain R7-RPQ, 2.7 log2 enrichment (interaction score).

Turning to “GGCUAGAACUAGUGGAUCCCCCGGCGCCCGGCGGCUCGAGCCCGGGUAAGUGUCAAUAGUCUGCAUGCCGCCGGGCGCCAUGCCUGCAGGUCGACUCUAGAAAACAUG”, the results for the binding signal in the assay with PUM1 PUF domain R5-NCR, with PUM1 PUF domain R5-RYR and in the assay with PUM1 PUF domain R5-KYV were 1.7 log2 enrichment (interaction score), 4.57 log2 enrichment (interaction score) and 5.44 log2 enrichment (interaction score), respectively.

On to “GGCUAGAACUAGUGGAUCCCCCGGCGCCCGGCGGCUCGAGCCCGGGUAAGUGUAAUUAGUCUGCAUGCCGCCGGGCGCCAUGCCUGCAGGUCGACUCUAGAAAACAUG”, for which the binding signal with PUM1 PUF domain R3-EYE was 5.03 log2 enrichment (interaction score).

As for “GGCUAGAACUAGUGGAUCCCCCGGCGCCCGGCGGCUCGAGCCCGGGUAAGUGUAAAUGGUCUGCAUGCCGCCGGGCGCCAUGCCUGCAGGUCGACUCUAGAAAACAUG”, the binding signal with PUM1 PUF domain R1-GGE was 2.22 log2 enrichment (interaction score).

“GGCUAGAACUAGUGGAUCCCCCGGCGCCCGGCGGCUCGAGCCCGGGUAAGUGUAUAUAGUCUGCAUGCCGCCGGGCGCCAUGCCUGCAGGUCGACUCUAGAAAACAUG”: the figures for the binding signal with PUM1 PUF domain R4-EPG, in the assay with PUM1 PUF domain R4-GNS and in the assay with PUM1 PUF domain R4-SPV were 2.97 log2 enrichment (interaction score), 4.46 log2 enrichment (interaction score) and 3.71 log2 enrichment (interaction score), respectively.

As for “GGCUAGAACUAGUGGAUCCCCCGGCGCCCGGCGGCUCGAGCCCGGGUAAGUGAAAAUAGUCUGCAUGCCGCCGGGCGCCAUGCCUGCAGGUCGACUCUAGAAAACAUG”, the binding signal with PUM1 PUF domain R6-RWV is 2.99 log2 enrichment (interaction score); in the assay with PUM1 PUF domain R6-YRS it was 3.7 log2 enrichment (interaction score).

Take “GGCUAGAACUAGUGGAUCCCCCGGCGCCCGGCGGCUCGAGCCCGGGUAAGUGUACAUAGUCUGCAUGCCGCCGGGCGCCAUGCCUGCAGGUCGACUCUAGAAAACAUG”: the binding signal was 2.01 log2 enrichment (interaction score) with PUM1 PUF domain R4-GNS and 2.1 log2 enrichment (interaction score) in the assay with PUM1 PUF domain R4-MNG.

Turning to “GGCUAGAACUAGUGGAUCCCCCGGCGCCCGGCGGCUCGAGCCCGGGUAAGUGUGAAUAGUCUGCAUGCCGCCGGGCGCCAUGCCUGCAGGUCGACUCUAGAAAACAUG”, the binding signal in the assay with PUM1 PUF domain R5-MHM was 2.99 log2 enrichment (interaction score); in the assay with PUM1 PUF domain R5-EVC, 3.25 log2 enrichment (interaction score); with PUM1 PUF domain R5-RYR it was 2.14 log2 enrichment (interaction score).

Regarding “GGCUAGAACUAGUGGAUCCCCCGGCGCCCGGCGGCUCGAGCCCGGGUAAGUGUAAGUAGUCUGCAUGCCGCCGGGCGCCAUGCCUGCAGGUCGACUCUAGAAAACAUG”, in the assay with PUM1 PUF domain R3-FRP, the binding signal is 2.47 log2 enrichment (interaction score).

As for “GGCUAGAACUAGUGGAUCCCCCGGCGCCCGGCGGCUCGAGCCCGGGUAAGUUUAAAUAGUCUGCAUGCCGCCGGGCGCCAUGCCUGCAGGUCGACUCUAGAAAACAUG”, the binding signal in the assay with PUM1 PUF domain R7-RPQ is 5.16 log2 enrichment (interaction score).

Regarding “GGCUAGAACUAGUGGAUCCCCCGGCGCCCGGCGGCUCGAGCCCGGGUAAGUGUAAAAAGUCUGCAUGCCGCCGGGCGCCAUGCCUGCAGGUCGACUCUAGAAAACAUG”, in the assay with PUM1 PUF domain R2-IWD, the binding signal is 2.12 log2 enrichment (interaction score).

As for “GGCUAGAACUAGUGGAUCCCCCGGCGCCCGGCGGCUCGAGCCCGGGUAAGUGUAAAUAGUCUGCAUGCCGCCGGGCGCCAUGCCUGCAGGUCGACUCUAGAAAACAUG”, the binding signal was 1.2 log2 enrichment (interaction score) with PUM1 PUF domain R4-EPG; 2.34 log2 enrichment (interaction score) in the assay with PUM1 PUF domain R4-GNS; 4.34 log2 enrichment (interaction score) with PUM1 PUF domain R4-VRG; 5.13 log2 enrichment (interaction score) in the assay with PUM1 PUF domain R6-RWV; 5.67 log2 enrichment (interaction score) in the assay with PUM1 PUF domain R3-TYW; 1.64 log2 enrichment (interaction score) in the assay with PUM1 PUF domain R4-SPV. Also, the binding signal is 2.49 log2 enrichment (interaction score) with PUM1 PUF domain R5-RYR, 6.43 log2 enrichment (interaction score) with PUM1 PUF domain R6-RWK, 2.67 log2 enrichment (interaction score) with PUM1 PUF domain R3-EYE and 4.2 log2 enrichment (interaction score) with PUM1 PUF domain R5-KYV.
